Activity calls are given as the source filed them.
What was measured:
[1] = small molecules captured by biotinylated probe aFSTL3 – biochemical, small-molecule microarray, fluorescence 635/667, stem cell growth factor project, primary screen (AID 1064); conditions: higher = more signal;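 also: measures binding of the biotinylated anti-FSTL3 antibody to printed compounds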
[2] = binders from COS7 lysate, DM2A8 probe, primary screen, torsin A project, cell lysate, small-molecule microarray, fluorescence 635/667 (AID 1065); conditions: higher = more signal, COS7 lysate expressing mutant human TOR1A
[3] = small molecules captured by biotinylated probe aFGF2 – biochemical, small-molecule microarray, fluorescence 635/667, stem cell growth factor project, primary screen (AID 1067); conditions: higher = more signal;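 also: measures binding of biotinylated aFGF2 protein to printed compounds on slides; z-score merges feature fluorescence and signal-to-noise across triplicate slides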
[4] = small molecules captured by biotinylated probe aFGF10 – biochemical, small-molecule microarray, fluorescence 635/667, stem cell growth factor project, primary screen (AID 1071); conditions: higher = more signal;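 also: score merges 667 nm spot intensity and signal to noise from triplicate slides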
[5] = target: Neurogenic locus notch homolog protein 2 (Homo sapiens) (UniProt Q04721); assay: small molecules binding Notch2 protein – biochemical, small-molecule microarray, 635 nm fluorescence, stem cell growth factors, primary screen (AID 1073); conditions: higher = more signal
[6] = target: Pro-neuregulin-1, membrane-bound isoform (Homo sapiens) (UniProt Q02297); assay: small molecules binding neuregulin-1 protein – biochemical, small-molecule microarray, fluorescence 635/667, psychiatric disease protein project, primary screen (AID 1075); conditions: NRG1 binding, 635 nm fluorescence, higher = more signal;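 also: score combines 667 nm spot fluorescence with signal to noise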
[7] = tested on: Neuregulin-1 EGF-like domain; assay: small molecules binding NRG1 EGF domain – biochemical, small-molecule microarray, 635 nm fluorescence, primary screen (AID 1081); conditions: higher = more signal;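 also: binding of the protein to compounds printed on small-molecule microarray slides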
[8] = FRG1 expression reporter modulators in myotubes – cell-based, C2C12 myotubes, firefly/Renilla luciferase, luminescence, FRG1 inhibition for FSHD, primary screen (AID 1084); conditions: FRG1 promoter luciferase, higher = more signal, called active from +8 up or from −8 down
[9] = small molecules captured by biotinylated probe aFST – biochemical, small-molecule microarray, fluorescence 635/667, stem cell growth factor project, primary screen (AID 1086); conditions: higher = more signal;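 also: score merges 667 nm fluorescence with signal-to-noise of each printed compound spot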
[10] = binders of probe aHhip on microarray, primary screen, stem cell growth factor project, biochemical, small-molecule microarray, fluorescence 635/667 (AID 1087); conditions: higher = more signal;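 also: score merges spot fluorescence at 667nm with spot signal to noise ratio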
[11] = tested on: PRMT1 (protein arginine N-methyltransferase 1); assay: small molecules binding arginine methyltransferase PRMT1 – biochemical, small-molecule microarray, 635 nm fluorescence, primary screen (AID 1088); conditions: higher = more signal;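 also: binding of Prmt1 protein to compounds spotted on small-molecule microarray slides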
[12] = growth effects on S. cerevisiae YJM789 – YJM789 clinical isolate, OD600, 24 h, basal, primary screen (AID 1089); conditions: higher = more signal, called active from +8 up or from −8 down;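 also: growth of clinical yeast isolate S. cerevisiae YJM 789 seeded 1000 cells per well; test concentration not given here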
[13] = S. pombe growth modifiers, basal conditions – strain 972, OD600, 24 h, no modulator, primary screen (AID 1090);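 also: basal condition with compound alone and no growth modifier present; test concentration not given here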; conditions: S. pombe 972 growth, higher = more signal, called active from +8 up or from −8 down
[14] = budding yeast growth modifiers under rapamycin – strain BY4716, OD600, 96 h, primary screen (AID 1091); also: test concentration not given here; conditions: S. cerevisiae BY4716 + rapamycin, higher = more signal, called active from +8 up or from −8 down
[15] = target: Torsin-1A-interacting protein 2 (Homo sapiens) (UniProt Q8NFQ8); assay: small molecules binding lysate-expressed LULL1 – cell lysate, human LULL1 lysate, 635/667 nm fluorescence, primary screen (AID 1092); conditions: small-molecule microarray, hLULL1 lysate binding, 635 nm fluorescence; higher = more signal;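 also: probe is lysate of COS7 cells overexpressing human LULL1; score merges per-feature 667 nm fluorescence with signal-to-noise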
[16] = optical density change of DRC41 E. coli – strain DRC41, OD650, 24 h, E. coli filamentation project, primary screen (AID 1093);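 also: MC1000 strain lacking acrAB efflux and sulA so SOS filamentation is blocked; test concentration not given here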; conditions: E. coli DRC41 growth, higher = more signal, called active from +8 up or from −8 down
[17] = probe aLefty2 binding to arrayed compounds – biochemical, biotinylated probe, 635/667 nm fluorescence, primary screen (AID 1094); conditions: small-molecule microarray, higher = more signal;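 also: score merges spot fluorescence near 667 nm with spot signal-to-noise ratio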
[18] = tested on: Noggin (protein binding on small-molecule microarray); assay: small molecules binding Noggin protein – biochemical, 635/667 nm fluorescence, primary screen (AID 1095); conditions: 635 nm fluorescence, higher = more signal;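 also: score merges 667 nm feature fluorescence with signal to noise over triplicate slides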
[19] = target: Neurogenic locus notch homolog protein 3 (Homo sapiens) (UniProt Q9UM47); assay: small molecules binding NOTCH3 protein – biochemical, 635/667 nm fluorescence, primary screen (AID 1096); conditions: small-molecule microarray, 635 nm fluorescence, higher = more signal
[20] = probe aEGFR binding to arrayed compounds – biochemical, biotinylated probe, 635/667 nm fluorescence, primary screen (AID 1097); conditions: small-molecule microarray, higher = more signal;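 also: probe is a biotinylated anti-EGFR antibody binding compounds printed on slides; score combines fluorescence near 667 nm and signal to noise of each spot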

Chain of Torsin-1A-interacting protein 2 (Homo sapiens) (Q8NFQ8 whole entry, looked up): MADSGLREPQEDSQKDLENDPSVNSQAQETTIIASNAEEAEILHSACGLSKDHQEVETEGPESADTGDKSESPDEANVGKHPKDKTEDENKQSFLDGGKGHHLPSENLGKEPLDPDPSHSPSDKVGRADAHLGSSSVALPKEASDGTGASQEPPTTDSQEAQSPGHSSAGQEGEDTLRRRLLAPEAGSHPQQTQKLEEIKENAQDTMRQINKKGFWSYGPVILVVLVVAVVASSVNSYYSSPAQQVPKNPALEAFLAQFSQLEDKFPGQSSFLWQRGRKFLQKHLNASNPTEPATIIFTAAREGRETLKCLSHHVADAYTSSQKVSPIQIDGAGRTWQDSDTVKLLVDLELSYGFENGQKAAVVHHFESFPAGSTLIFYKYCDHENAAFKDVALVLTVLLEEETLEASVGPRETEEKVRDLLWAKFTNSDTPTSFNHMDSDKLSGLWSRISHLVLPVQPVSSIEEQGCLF
Chain of Neurogenic locus notch homolog protein 3 (Homo sapiens) (Q9UM47 whole entry, looked up): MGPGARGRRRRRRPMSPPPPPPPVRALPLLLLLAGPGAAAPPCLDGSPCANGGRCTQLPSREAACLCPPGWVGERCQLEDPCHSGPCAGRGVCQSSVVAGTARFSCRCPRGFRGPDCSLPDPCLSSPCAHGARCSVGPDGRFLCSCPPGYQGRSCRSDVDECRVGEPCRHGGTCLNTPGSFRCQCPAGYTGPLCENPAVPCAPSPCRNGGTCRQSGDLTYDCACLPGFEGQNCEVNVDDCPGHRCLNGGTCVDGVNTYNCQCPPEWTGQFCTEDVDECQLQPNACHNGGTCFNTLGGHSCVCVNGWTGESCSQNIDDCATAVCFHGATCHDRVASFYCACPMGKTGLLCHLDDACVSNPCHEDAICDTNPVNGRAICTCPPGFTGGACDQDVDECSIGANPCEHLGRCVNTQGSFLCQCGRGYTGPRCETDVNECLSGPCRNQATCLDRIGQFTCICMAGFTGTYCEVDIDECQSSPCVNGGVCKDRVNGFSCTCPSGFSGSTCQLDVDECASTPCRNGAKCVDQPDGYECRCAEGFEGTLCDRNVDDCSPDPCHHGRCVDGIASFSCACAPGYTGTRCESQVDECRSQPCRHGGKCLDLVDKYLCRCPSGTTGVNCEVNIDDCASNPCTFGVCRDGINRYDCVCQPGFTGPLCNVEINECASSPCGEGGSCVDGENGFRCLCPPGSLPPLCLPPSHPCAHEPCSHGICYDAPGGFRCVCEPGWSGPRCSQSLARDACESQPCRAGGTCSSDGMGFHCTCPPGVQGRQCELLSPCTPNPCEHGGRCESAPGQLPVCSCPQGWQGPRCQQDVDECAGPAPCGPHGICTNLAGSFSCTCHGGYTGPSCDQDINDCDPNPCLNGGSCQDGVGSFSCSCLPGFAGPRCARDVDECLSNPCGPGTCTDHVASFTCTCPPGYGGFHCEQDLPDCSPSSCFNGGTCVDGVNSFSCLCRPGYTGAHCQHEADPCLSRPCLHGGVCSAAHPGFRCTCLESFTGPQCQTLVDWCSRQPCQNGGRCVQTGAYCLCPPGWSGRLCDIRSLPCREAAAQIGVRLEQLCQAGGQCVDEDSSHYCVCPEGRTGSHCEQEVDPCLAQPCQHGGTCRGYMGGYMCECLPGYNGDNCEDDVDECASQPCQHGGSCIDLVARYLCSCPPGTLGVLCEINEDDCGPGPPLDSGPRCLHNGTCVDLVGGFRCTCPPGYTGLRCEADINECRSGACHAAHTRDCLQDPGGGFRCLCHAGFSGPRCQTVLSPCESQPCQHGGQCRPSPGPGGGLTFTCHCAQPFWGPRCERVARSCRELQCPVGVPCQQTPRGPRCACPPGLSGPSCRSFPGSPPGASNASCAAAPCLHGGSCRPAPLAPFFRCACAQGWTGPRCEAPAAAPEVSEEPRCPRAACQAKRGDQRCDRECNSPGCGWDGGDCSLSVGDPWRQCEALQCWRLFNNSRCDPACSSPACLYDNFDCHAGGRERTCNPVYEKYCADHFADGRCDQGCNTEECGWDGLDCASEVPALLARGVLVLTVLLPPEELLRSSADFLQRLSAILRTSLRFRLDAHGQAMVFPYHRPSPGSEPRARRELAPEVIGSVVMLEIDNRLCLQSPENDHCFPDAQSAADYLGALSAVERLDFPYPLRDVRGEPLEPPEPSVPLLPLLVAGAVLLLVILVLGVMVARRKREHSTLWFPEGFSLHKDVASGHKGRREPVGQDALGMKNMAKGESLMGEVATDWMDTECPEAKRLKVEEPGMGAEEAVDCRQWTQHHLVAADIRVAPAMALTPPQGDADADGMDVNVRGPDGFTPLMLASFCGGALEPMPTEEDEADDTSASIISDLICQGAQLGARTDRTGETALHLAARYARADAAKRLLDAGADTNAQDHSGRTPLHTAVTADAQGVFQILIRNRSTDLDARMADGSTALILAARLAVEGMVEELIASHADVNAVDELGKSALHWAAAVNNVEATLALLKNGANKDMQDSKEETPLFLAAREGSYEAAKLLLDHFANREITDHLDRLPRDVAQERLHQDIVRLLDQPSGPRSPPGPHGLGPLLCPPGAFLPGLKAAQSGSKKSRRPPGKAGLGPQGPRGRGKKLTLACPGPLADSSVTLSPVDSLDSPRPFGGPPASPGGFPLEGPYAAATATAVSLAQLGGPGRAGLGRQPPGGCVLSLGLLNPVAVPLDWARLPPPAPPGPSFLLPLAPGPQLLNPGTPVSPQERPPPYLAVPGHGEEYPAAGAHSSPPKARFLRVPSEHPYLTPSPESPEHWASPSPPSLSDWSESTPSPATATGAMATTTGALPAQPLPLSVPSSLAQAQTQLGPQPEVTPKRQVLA
Chain of Pro-neuregulin-1, membrane-bound isoform (Homo sapiens) (Q02297 whole entry, looked up, the tested form may be a part, canonical isoform): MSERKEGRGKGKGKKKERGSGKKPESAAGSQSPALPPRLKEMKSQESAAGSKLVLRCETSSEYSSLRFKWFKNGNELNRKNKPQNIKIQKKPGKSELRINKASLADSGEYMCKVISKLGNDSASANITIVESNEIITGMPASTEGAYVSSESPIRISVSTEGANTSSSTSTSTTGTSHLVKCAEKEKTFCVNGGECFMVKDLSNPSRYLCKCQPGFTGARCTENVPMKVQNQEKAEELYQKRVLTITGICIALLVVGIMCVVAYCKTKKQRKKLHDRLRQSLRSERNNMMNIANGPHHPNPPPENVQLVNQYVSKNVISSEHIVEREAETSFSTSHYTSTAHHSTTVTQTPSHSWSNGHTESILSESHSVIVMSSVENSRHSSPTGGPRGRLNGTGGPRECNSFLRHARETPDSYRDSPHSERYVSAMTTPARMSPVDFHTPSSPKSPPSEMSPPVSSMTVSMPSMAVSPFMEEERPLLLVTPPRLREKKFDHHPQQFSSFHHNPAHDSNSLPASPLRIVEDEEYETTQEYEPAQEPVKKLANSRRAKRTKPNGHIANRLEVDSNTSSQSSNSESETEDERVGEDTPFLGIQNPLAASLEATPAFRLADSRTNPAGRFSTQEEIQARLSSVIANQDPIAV

Row | Structure (SMILES) | composite z-score [1] | composite z-score [2] | composite z-score [3] | composite z-score [4] | composite z-score [5] | composite z-score [6] | composite z-score [7] | z-score [8] | composite z-score [9] | composite z-score [10] | composite z-score [11] | z-score [12] | z-score [13] | z-score [14] | composite z-score [15] | z-score [16] | composite z-score [17] | composite z-score [18] | composite z-score [19] | composite z-score [20]
1 | O=C1C2C=CC(C(O)c3ccc(F)cc3)N(Nc3ccccc3)C2C(=O)N1c1ccccc1 (stereo not given) | 0.719 | 0.616 | 0.0332 | 0.407 | 0.314 | 0.828 | 1.14 | -1.65 (inactive) | 0.593 | 0.0053 | 0.435 | 0.874 (inactive) | 1.31 (inactive) | 1.59 (inactive) | 3.15 | -0.754 (inactive) | 0.388 | -1.2 | 0.246 | -0.0111
2 | O=C1O[C@@H](c2ccccc2)[C@@H](c2ccccc2)N2[C@@H](c3ccc(OCCO)cc3)[C@]3(C(=O)Nc4ccccc43)[C@@H](C(=O)Nc3nc4ccccc4s3)[C@H]12 | 0.509 | 0.58 | 0.0732 | 0.962 | 1.49 | 1.45 | 1.3 | -3.08 (inactive) | 1.01 | 0.629 | 1.53 | 1.46 (inactive) | 1.15 (inactive) | 2.44 (inactive) | 3.34 | 0.344 (inactive) | 0.321 | 1.3 | 1.11 | 0.224
3 | CCCCCN1CC=CC23O[C@@H]4/C=C\CCCOC(=O)C4[C@H]2C(=O)N(CCCCCCO)[C@@H]3C1=O (stereo not given in full) | -0.19 | 0.109 | -0.103 | -0.525 | -0.774 | 0.729 | 1.28 | -1.19 (inactive) | -0.645 | -0.37 | -0.0832 | -3.85 (inactive) | -2.83 (inactive) | -2.64 (inactive) | 3.32 | 1.61 (inactive) | -0.147 | -0.471 | -0.0559 | 0.0538
4 | CC(C)c1ccc(NN2C(C(O)c3cccc(O)c3)C=CC3C(=O)N(c4ccccc4)C(=O)C32)cc1 (stereo not given) | 0.0067 | 0.422 | 0.0864 | 0.618 | 1.57 | 1.97 | 1.3 | -1.04 (inactive) | 1.33 | 0.122 | 1.46 | 1.18 (inactive) | -0.653 (inactive) | 0.697 (inactive) | 3.62 | -0.416 (inactive) | 0.234 | 0.527 | 1.06 | -0.0053
5 | CN1CCC(CCCO)=CC1c1ccc(CN2CCCC2)cc1 (stereo not given) | 1.16 | 2.31 | 0.0626 | 0.789 | 1.12 | 1.7 | 1.27 | 0.745 (inactive) | 0.612 | -0.0237 | 1.54 | -1.05 (inactive) | -2.41 (inactive) | -0.763 (inactive) | 2.18 | -0.145 (inactive) | 0.36 | 1.72 | 1.07 | 0.337
6 | COc1ccc(C(O)C2C=CC3C(=O)NC(=O)C3N2Nc2ccccn2)cc1OCc1ccccc1 (stereo not given) | -0.202 | -0.0593 | -0.0226 | 0.177 | 1.27 | 1.71 | 0.666 | 0.387 (inactive) | 0.216 | 3.69 | 0.301 | 0.167 (inactive) | 1.03 (inactive) | -0.269 (inactive) | 3.51 | -0.181 (inactive) | -0.0865 | 0.15 | -0.192 | 0.0357
7 | CCCNC(=O)[C@@H]1c2ccccc2C(=O)N(Cc2ccccc2)[C@H]1c1ccc(CO)cc1 | 0.0651 | -0.427 | -0.0861 | -0.533 | -0.195 | 1.09 | 1.11 | -1.14 (inactive) | -0.115 | 0.132 | 0.577 | 0.288 (inactive) | -0.45 (inactive) | 0.633 (inactive) | 2.12 | -1.04 (inactive) | 0.0553 | -0.344 | 0.0163 | -0.152
8 | COC(=O)[C@@]1(Cc2ccccc2)[C@H]2c3cc(C(=O)N(C)C)n(Cc4c(-c5ccccc5)noc4C)c3C[C@H]2CN1C(=O)c1ccccc1 | 0.948 | -0.287 | 0.308 | 0.346 | 1.66 | 1.81 | 1.24 | 1.6 (inactive) | 1.41 | 0.162 | -0.248 | 0.315 (inactive) | 0.555 (inactive) | 2.84 (inactive) | 2.7 | -1.07 (inactive) | 0.531 | -0.452 | 0.303 | 0.235
9 | CCCCCCCCCCC(O)C1C=CC2C(=O)N(Cc3ccccc3)C(=O)C2N1n1cnnc1 (stereo not given) | 0.794 | 0.0622 | 0.279 | 0.137 | 0.53 | 0.919 | 0.843 | 1.91 (inactive) | 1.08 | 0.582 | 1.14 | 0.187 (inactive) | -0.25 (inactive) | -0.976 (inactive) | 2.75 | -1.45 (inactive) | 0.326 | -0.331 | 0.55 | 0.0773
10 | COCCOC(=O)N1C(=O)[C@@]2(c3cc(C#CCNC(N)=O)ccc31)[C@H](c1ccc(O)cc1)N1[C@H](c3ccccc3)[C@H](c3ccccc3)OC(=O)[C@H]1[C@@H]2C(=O)NC[C@H](O)c1ccccc1 | 0.134 | 1.16 | 0.109 | 0.846 | 1.01 | 0.743 | 0.866 | -0.463 (inactive) | 1.55 | 0.127 | 1.55 | 0.71 (inactive) | 1.2 (inactive) | 0.611 (inactive) | 1.62 | -0.675 (inactive) | 0.434 | 0.664 | 1.06 | 0.0586
